Screening results (PubChem BioAssay)
Many of the other results were omitted from the sample, so hits are more common in it than they were.
IkB signaling: IkB pathway inhibition in ABC-DLBCL cells; ABC-DLBCL IkBa-CBG/CBR dual luciferase ratio, 4 h; response scale: scaled: untreated 0%, proteasome inhibitor 100%; Potency, µM (top dose mostly 57.1 µM), for inactives: at the top dose IkBa stabilization activation; 0.04% of 110,000 active; active means well fitted curve in the direction sought with a large enough effect in the signal ratio, not every such curve was filed as active; inconclusive means small, poorly fitted or top-dose-only effect, or a change in a side signal; the % refers to the signal ratio;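 further: potency means the concentration at half of the fitted maximal effect; the direction sought is a rising ratio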
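Curves were fitted separately to fusion (green), unfused (red) and ratio luminescence, then classed by r2, magnitude and activity. Cells: OCI-Ly3, 4 h compound plus doxycycline at 37C; 10 uM MG-132 defined full response.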
Hsp90 Hop PPI: changes Hsp90-Hop TPR2A binding signal, up or down; AlphaScreen TPR2A-His6 binding biotin-Hsp90 C-terminal peptide; Potency, µM (series often up to 57 µM), for inactives: top-dose activity change, negative = inhibition; 0.44% of 71,000 active; AID 595; active means well fitted curve in either direction with a large enough effect; inconclusive means small, poorly fitted or top-dose-only effect, or another doubt; further: potency means the concentration at half of the fitted maximal effect; on the % scale 0 is the no-effect control and ±100 the full control effect
Epigenetic mod: epigenetic modulators derepressing GFP locus in mouse cells; AID 597; mouse C127i GFP locus derepression, cytometry, 30 h; Potency, µM (titrated, usually from 46.1 µM), without a hit: at the top dose GFP derepression (activation); 0.09% of 68,000 active; further: % of control where 0% means no effect
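Derepression screen: silenced CMV-GFP reporter in murine C127i cells, 30 h compound incubation at 37 C, washed cells imaged by laser-scanning cytometer to enumerate GFP-expressing objects of 20 to 120 um.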
Ub-GFP proteasome: proteasome inhibitors stabilizing ubiquitin-GFP reporter; Potency, µM (highest dose often 45.9 µM), for inactives: at the top dose activation (GFP accumulation), actives largely listed as activators; Ubiquitin-GFP reporter cells, proteasome inhibition, GFP fluorescence; response scale: untreated = 0%, 10 µM MG-132 = 100%; 67,000 tested, under 10 active; active means well fitted activation curve with a large enough effect, not every such curve was filed as active; inconclusive means small, poorly fitted or top-dose-only effect, or another doubt; inactive means no such curve, though single readings can be large or run the other way; further: potency means the concentration at half of the fitted maximal effect
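Reporter cells (U2OS, ubiquitin-G76V-GFP fusion) are plated overnight, then treated 4 hr at 37 °C with compound titrations from 46 uM down to 2.9 nM. Activity is scaled against untreated cells and 10 uM MG-132.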
HBB splicing: alters splicing of the hemoglobin beta chain. HBB splicing reporter cell assay, activation; EGFP reporter with mutant IVS2-654 intron; response scale: normalised to 500 nM splice-correcting PNA. Potency, µM (doses to about 46.1 µM), for inactives: at the top dose activation, most hits filed as activators. 0.06% of 65,000 active; further: potency means the concentration at half of the fitted maximal effect; 0% is about no effect
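Compounds were applied for 2 days to HeLa EGFP-654 cells, 500/well in Optimem with 2% FCS. The reporter's EGFP is disrupted by mis-splicing of beta-globin intron IVS2-654. Readout: summed well GFP fluorescence from 488 nm laser scanning; reference was 500 nM antisense […] 654 PNA.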
Starred values were filed as active, the others as inactive; ? = inconclusive; · = no result given; ! = a repeat was not active; [ ] = remark or other dose. Unless noted, the call rests on the fitted dose curve; in most records, active means well fitted curve in the direction sought with a large enough effect; inconclusive means small, poorly fitted or top-dose-only effect, or another doubt; inactive means no such curve, though single readings can be large; an effect the other way counts as inactive or inconclusive.

SMILES | IkB signaling | Hsp90 Hop PPI | Epigenetic mod | Ub-GFP proteasome | HBB splicing
CC(Oc1ccc(F)cc1)C(=O)Nc1cc(-c2ccc(F)c(F)c2)no1 (configuration not stated) | -3% | · | · | · | ·
Cc1cc(NC(c2cccnc2)c2ccc3cccnc3c2O)no1 (configuration not stated) | 2% | 4µM* | 20% | 0% | -2%
Cc1cc(Nc2ccc(F)cc2)nc(-n2nc(C)cc2C)n1 | -2% | · | · | · | ·
C#CCSc1nc(-c2ccccc2)cc(-c2ccccc2)c1C#N | -1% | · | · | · | ·
CCCCN(C)c1nc(-c2ccco2)c2c(c1C#N)CC(C)(C)OC2 | ? | 25µM* | · | -6% | 0%
N=c1oc2c3c4c(cc2cc1C(=O)Nc1ccccc1)CCCN4CCC3 | ? | 0% | 7% | ? | 3.2µM*
CCCCS(=O)(=O)c1nc(-c2ccc(Br)cc2)cc(-c2ccccc2)c1C#N | 3.2µM* | · | · | · | ·
CC(=O)[C@@]1(O)Cc2c(O)c3c(c(O)c2[C@H](O[C@H]2C[C@H](N)[C@H](O)[C@H](C)O2)C1)C(=O)c1ccccc1C3=O | ? | ? | 13µM* | -11% | 13µM*
CCOC(=O)CCc1c(C)c2ccc(O)cc2oc1=O | -2% | -2% | -2% | -1% | -1%
CCN(CC)c1nc(C#N)cc(-c2ccc(OC)cc2)n1 | -3% | 25µM* | -2% | 0% | 7%[1.84 µM]
Cc1c2ccccc2c(CSC(=N)N)c2ccccc12 | ? | 14%[11 µM] | 3%[9.22 µM] | 1%[9.17 µM] | 1%[9.22 µM]
S=C(Nc1ccccc1)Nc1nccs1 | ? | -8% | 32µM* | -7% | -1%
O=S(=O)(NCCNC/C=C\c1ccc(Br)cc1)c1cccc2cnccc12 | -4% | -16% | -1% | 0% | 1%
CCOC(=O)c1[nH]cnc1C(=O)O | 0% | 25µM* | -1% | -5% | 0%[57.5 µM]
Cc1ccc(Oc2cc(C)nc(-c3ccccc3O)n2)cc1 | -1% | 23% | -3% | 8% | 0%[57.5 µM]
Cc1cc(NC(=O)Nc2ccc(N(C)C)cc2)c2cc(F)cc(F)c2n1 | ? | 7.9µM* | 3% | 3% | ·
COc1ccc(CCNC(=O)CSc2ncc3c(n2)-c2cc(Cl)ccc2N(Cc2ccccc2)S3(=O)=O)cc1OC | 1% | · | · | · | ·
CCOC(=O)c1ccc(NC(=O)CSc2nc(-c3ccc(OC)cc3)cc(C(F)(F)F)c2C#N)cc1 | 6% | · | · | · | ·
Cc1cccc2cccnc12 | -1% | -3% | · | · | 0%
Cc1cc(C)n(-c2nc(NC(C)C)nc(NC(C)C)n2)n1 | 3% | -10% | 6.3µM* | -3% | ·
CCN(CC)c1ccc2c(c1)oc(=O)c1c(Cl)cc(=O)oc12 | ? | 4% | ? | 3% | 0%
NC(=O)c1ncn([C@@H]2O[C@@H](CO)[C@@H](O)[C@H]2O)n1 | 8% | 1% | -1% | -3% | 1%
COc1ccccc1N1CCN(c2ccc(-c3ccccc3)nn2)CC1 | 4µM* | -13% | 0% | -3% | ·
C[C@H](O)[C@H](O)[C@@H](O)c1cnc2nc(N)[nH]c(=O)c2n1 | 1%[11.4 µM] | -1% | 5%[9.22 µM] | 3% | ·
O=[N+]([O-])c1cc(Cc2cc([N+](=O)[O-])c3cccnc3c2O)c(O)c2ncccc12 | 5µM* | 1.6µM* | -3%[9.22 µM] | -10%[9.17 µM] | -1%[9.22 µM]
SMILES | IkB signaling | Hsp90 Hop PPI | Epigenetic mod | Ub-GFP proteasome | HBB splicing
c1ccc(-c2ccccn2)nc1 | -2% | 13µM* | 2% | -5% | 2%
CN1CCN(c2ncc3nc(-c4cccs4)c(=O)n(Cc4ccc(F)cc4)c3n2)CC1 | 0%[11.4 µM] | 1% | 4µM* | ? | ?
N#C/C(=C\c1ccc(O)c(O)c1)C(=O)NCCCc1ccccc1 | ? | 5µM*! | -4%[20.6 µM] | -7% | -1%
CCCCc1nn2c(=O)cc(COC(=O)c3ccccc3NC(=O)C3CCCCC3)nc2s1 | -1% | · | · | · | ·
Cc1cc(-c2ccc(N=Nc3ccc4c(S(=O)(=O)O)cc(S(=O)(=O)O)c(N)c4c3O)c(C)c2)ccc1N=Nc1ccc2c(S(=O)(=O)O)cc(S(=O)(=O)O)c(N)c2c1O | ? | 4µM* | -1% | -1% | ·
N#C/C(=C\c1ccc(O)c(O)c1)C(=O)c1ccc(O)c(O)c1 | -10% | ? | -1% | -6% | 3%
CN(C)c1ccc(NC(=O)Nc2cccc(Cl)c2)cc1 | 1% | -29% | 0% | 0% | 0%
C=Cc1c(C)c2cc3[nH]c(cc4nc(cc5nc(cc1[nH]2)C(C)=C5CCC(=O)O)C(CCC(=O)O)=C4C)c(C)c3C=C | -7% | ? | 0% | -3% | 1%
O=c1oc2c3c4c(cc2cc1-c1nc2ccccc2[nH]1)CCCN4CCC3 | ? | 8% | 1% | 13% | 0.79µM*
CCCCN(CC)S(=O)(=O)c1cccc2cccnc12 | 0% | 16% | · | 4% | -2%
CC1=CC(=O)c2ccccc2C1=O | ? | -5%[26 µM] | 0%[20.6 µM] | -6%[20.5 µM] | 13µM*
Nn1c(-c2ccccn2)nnc1-c1ccccn1 | 8% | ? | 4% | 3% | 0%
CS(=O)(=O)N1CCc2cc(C(=O)Nc3cccc(F)c3)ccc21 | -1% | · | · | · | ·
Cc1cc(C)n(-c2nc(NC(C)(C)C)nc(NC(C)(C)C)n2)n1 | 4% | -2% | 13µM* | 0% | -1%[9.22 µM]
Cc1c2ccccc2c(C)c2c1ccc1ccccc12 | -3% | 32µM* | · | · | -1%
COc1ccccc1N1CCN(c2nc(-c3ccccc3)cc(C(F)(F)F)n2)CC1 | 0% | -2% | 2% | -1% | -1%
Cc1cc(NC(=O)c2cc(-c3cccnc3)nc3c(C)c(C)ccc23)no1 | ? | -5% | 6% | -1% | 3%
CCCOc1cccc(C(=O)N2CCCCC2CCN2CCCCC2)c1 (configuration not stated) | 0% | · | · | · | ·
N#Cc1ccc(NC(=O)c2cc3cc4c5c(c3oc2=N)CCCN5CCC4)cc1 | 1% | 0% | 10µM* | 15% | 0%
O=C(/C=C\c1ccc(O)c(O)c1)O[C@H]1C[C@@](O)(C(=O)O)C[C@H](O)[C@@H]1O | -1%[11.4 µM] | -5% | -2%[9.22 µM] | -4% | ·
COc1ccc(CCN2CCC(Nc3nc4ccccc4n3Cc3ccc(F)cc3)CC2)cc1 | 5%[25.6 µM] | -8%[26 µM] | 10µM*! | 2%[20.5 µM] | 0%[20.6 µM]
COc1ccccc1Cn1c(-c2ccco2)nc2nc3ccccc3nc21 | 6% | -1% | 13µM* | -2% | 2%[57.5 µM]
NCCNCCNCCNCCN | -2% | 5µM* | · | · | 0%
O=c1cc(-c2ccccc2)oc2cc(O[C@H]3O[C@H](CO)[C@@H](O)[C@H](O)[C@@H]3O)c(O)c(O)c12 | 0%[11.4 µM] | -6% | -2%[9.22 µM] | -3% | ·
Cc1csc(NC(=O)c2sc3nc(-c4cccs4)ccc3c2N)n1 | ? | ? | 18% | 0% | 16µM*
CCNc1nc(NCC)nc(-n2nc(C)cc2C)n1 | -1% | -12% | ? | 9% | 0%
c1ccc(-c2nnc(CN3CCCc4ccccc43)o2)cc1 | 8% | -21% | 1% | -4% | 1%
